APOBEC3A inh – APOBEC3A ssDNA deaminase inhibitors, primary screen, selectivity assay for APOBEC3G inhibitor project, biochemical, FAM/TAMRA oligo cleavage fluorescence | DNA dC->dU-editing enzyme APOBEC-3A (Homo sapiens), P31941 | AID 493011, 2011 | 0.41% of 330,000 active | inhibition, % at 20 µM | recombinant A3A, FAM/TAMRA ssDNA deamination fluorescence;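 active = at least 40% inhibition at 20 µM here, with at most 30% in a related deaminase screen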;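 also: plate controls were A3A with DMSO for no effect and wells lacking A3A enzyme for full effect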
Target sequence (P31941 whole entry, looked up): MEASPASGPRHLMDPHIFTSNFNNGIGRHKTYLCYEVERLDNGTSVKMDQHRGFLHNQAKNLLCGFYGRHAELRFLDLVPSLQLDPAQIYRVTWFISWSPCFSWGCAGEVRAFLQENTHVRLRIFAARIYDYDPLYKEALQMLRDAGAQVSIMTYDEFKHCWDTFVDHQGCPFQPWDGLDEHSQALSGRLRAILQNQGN
TAG inh – inhibitors of triacylglycerol accumulation, primary screen, cell-based, uHTS, fluorescence, H9c2; inhibition, % at 12.5 µM; AID 651582, 2012; 0.66% of 230,000 active; H9c2 cells, Nile Red lipid (TAG) fluorescence; cells loaded with 200 µM oleic acid;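 active = pattern-corrected inhibition of lipid staining of at least 50% with the nuclear-stain viability signal not falling by more than 50%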;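 also: 0% = DMSO wells and 100% = triacsin C control wells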
NadD inh – inhibitors of S. aureus NadD, primary screen, biochemical, colorimetric, uHTS. Nicotinate-nucleotide adenylyltransferase NadD (Staphylococcus aureus N315). AID 602399, 2012. purified NadD enzyme, colorimetric absorbance read-out. 0.78% of 360,000 active. inhibition, % at 20 µM; in the data active = inhibition above about 26%
APOBEC3G inh – APOBEC3G DNA deaminase inhibitors, primary screen, biochemical, fluorescence, single-stranded DNA substrate, uHTS; recombinant A3G, ssDNA deamination FAM/TAMRA fluorescence; inhibition, % at 20 µM; 0.28% of 330,000 active; AID 493012, 2011;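 active = inhibition of at least 40% at 20 µM, with no more than 30% in the related APOBEC3A deaminase screen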;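 also: plate controls were DMSO wells with A3G for no effect and wells lacking A3G enzyme for full effect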
Target sequence (Q9HC16 whole entry, looked up): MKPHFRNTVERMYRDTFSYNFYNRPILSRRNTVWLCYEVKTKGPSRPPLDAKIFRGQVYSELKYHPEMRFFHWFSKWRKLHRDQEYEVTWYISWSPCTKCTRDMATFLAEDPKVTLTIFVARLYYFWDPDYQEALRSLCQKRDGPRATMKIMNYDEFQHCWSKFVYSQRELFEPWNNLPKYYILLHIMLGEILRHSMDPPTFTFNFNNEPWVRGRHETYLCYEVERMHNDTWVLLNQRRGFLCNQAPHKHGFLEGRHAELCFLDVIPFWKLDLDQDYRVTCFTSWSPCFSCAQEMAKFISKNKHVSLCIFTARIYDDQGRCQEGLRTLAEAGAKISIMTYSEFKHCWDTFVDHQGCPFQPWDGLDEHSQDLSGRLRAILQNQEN
H9c2 protect – cardioprotection against H2O2-induced cell death, primary screen, uHTS, H9c2 cells, ATPLite luminescence; H9c2 cardiomyocytes, H2O2 injury protection, 2 h; protection from H2O2 cell death, % at 20 µM; 0.63% of 360,000 active; AID 588492, 2011;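 active = compounds giving at least 50% protection of heart cells from peroxide-induced death in the single-dose screen, raw or plate-pattern-corrected value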;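 also: 0% = DMSO wells with peroxide and 100% = DMSO wells without peroxide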
PfGluPho inh – PfG6PD enzyme inhibitors, primary screen, biochemical, fluorescence intensity, uHTS; inhibition, % at 20 µM; glucose-6-phosphate dehydrogenase-6-phosphogluconolactonase (Plasmodium falciparum 3D7); PfGluPho enzyme, NADPH resazurin-diaphorase fluorescence; 0.78% of 350,000 active;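 active = inhibition reaching at least a set limit at 20 µM in the primary screen, cut at about 59% in these data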;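 also: 0% = DMSO wells with substrate and 100% = DMSO wells lacking glucose-6-phosphate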
APOBEC3A confirm – APOBEC3A deaminase inhibitors, retest, confirmation, selectivity assay for APOBEC3G inhibitor project, biochemical, single concentration, fluorescence readout; shares compounds with APOBEC3A inh; recombinant A3A, ssDNA deaminase UDG fluorescence assay; inhibition, % at 20 µM; 63% of 1,400 active; AID 493151, 2011;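 active = inhibition reaching a set limit, 80% of the first screen's cutoff, at 20 µM in any replicate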;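 also: plate controls were DMSO wells with A3A for no effect and wells lacking A3A enzyme for full effect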
UDG ctr A3A – E. coli UDG inhibitors, confirmation, counter-screen for APOBEC3A inhibitor project, biochemical, single concentration, fluorescence, FAM/TAMRA oligo | shares compounds with APOBEC3A inh | UDG counterscreen, FAM/TAMRA uracil oligo fluorescence | inhibition, % at 20 µM | 1,000 tested, under 10 active | AID 504714, 2011; call rule not given here
* marks the source's active call; other numbers are inactive results; . = no result given. Compounds with a hit are over-represented: about 2.9% of the library has one in this group of screens.

SMILES	APOBEC3A inh	TAG inh	NadD inh	APOBEC3G inh	H9c2 protect	PfGluPho inh	APOBEC3A confirm	UDG ctr A3A
Cc1cccc(C(=O)N[C@H](C(=O)Nc2nccs2)C(C)C)c1	-1	.	0	-4	3	5	.	.
COc1ccc(-c2ccc3c(c2)S(=O)(=O)c2cccc(C(=O)NCc4cccc(OC(F)(F)F)c4)c2C3=O)cc1OC	2	-83	14	-8	4	-6	.	.
CCCCNC(=O)C1(C)CCN1C(=O)c1cc(F)ccc1C (stereo not drawn)	.	-3	0	.	4	.	.	.
CCN1CCN(c2ccc(S(=O)(=O)N3CCCCC3)cc2NC(=O)c2ccc(C)o2)CC1	63*	4	0	7	2	2	71*	2
Cc1nn(C2CCS(=O)(=O)C2)c(C)c1CN(C)C(=O)c1ccc(Cl)cc1 (stereo not drawn)	4	1	3	3	-5	-5	.	.
CCn1cc(/C=C(\NC(=O)c2ccccc2F)C(=O)NCCN2CCOCC2)c2ccccc21	81*	.	2	-2	5	17	-7	2
CN1CCC(N(C)S(=O)(=O)c2ccc(NC(=O)c3ccc(S(=O)(=O)N(C)C)cc3)cc2)CC1	47*	-7	-7	1	-2	-4	39*	-3
COc1cc(C2c3cc4c(cc3OC(NNC(N)=O)C2C)OCO4)cc(OC)c1OC (stereo not drawn)	.	46	2	.	-3	30	.	.
CN=c1scc(-c2cccs2)n1/N=C/c1ccc(O)c(O)c1O	11	17	20	5	-7	34	.	.
c1ccc(COc2ccc(OCCN3CCCCC3)cc2)cc1	-1	.	0	-8	6	1	.	.
Cc1nc2c(C)cccc2c2c1COC2	2	-1	4	-1	2	7	.	.
CCOc1ccc(S(=O)(=O)N2CCCCC2)cc1NC(=O)Cc1cccs1	28	1	-4	-5	-6	9	.	.
CN(CC(=O)N1CCN(Cc2ccccc2)CC1)C(=O)Cc1ccc(Cl)c(Cl)c1	50*	12	3	1	1	-21	34*	-3
Cc1ccc(NC(=O)c2nc[nH]c2C(=O)Nc2ccc(C)cc2)cc1	0	20	8	-1	-4	-5	.	.
CCOc1c(Br)cc(C(N)=O)cc1OC	-2	-6	-8	-1	6	-3	.	.
CC(C)(C)n1nc2c(c1NC(=O)COc1ccc(Cl)cc1)CS(=O)(=O)C2	4	2	-2	-10	12	0	.	.
Cc1ccc(Cl)cc1N1CCN(c2cccc[n+]2C)CC1	46*	.	14	24	-1	-15	26	.
CCC(C)N(C(=O)COc1ccc(Cl)c2cccnc12)C1CCS(=O)(=O)C1 (stereo not drawn)	62*	-4	3	29	-7	13	25	.
O=C(O)/C=C/c1cn(-c2ccccc2)nc1-c1ccc2c(c1)OCCO2	4	-5	-9	0	2	-3	.	.
CCN(C(=O)Cn1c(=O)oc2ccccc21)c1cccc(C)c1	100*	.	-4	5	0	-4	3	.
COc1cccc(NC(=O)CN(C)C(=O)C2CC(=O)N(CCc3ccc(OC)c(OC)c3)C2)c1 (stereo not drawn)	.	-5	6	.	7	7	.	.
NC(=O)C1CCN(C(=O)c2cccc(S(=O)(=O)N3CCc4ccccc4C3)c2)CC1	3	-6	-2	-1	10	16	.	.
COc1ccc(NC(=O)c2cccc(N3C(=O)C4C5C=CC(C5)C4C3=O)c2)cc1Cl (stereo not drawn)	-5	.	-7	-2	-18	7	.	.
Cc1cc(C(=O)N2CCN(S(=O)(=O)c3ccccc3C#N)CC2)c(C)o1	0	9	2	-7	-3	-5	.	.
CC(C)(C(=O)N1CCC1(C)C(=O)NS(=O)(=O)c1ccc(C#N)cc1)c1ccccc1 (stereo not drawn)	.	12	3	.	-8	.	.	.
SMILES	APOBEC3A inh	TAG inh	NadD inh	APOBEC3G inh	H9c2 protect	PfGluPho inh	APOBEC3A confirm	UDG ctr A3A
Cc1cc(C)cc(N2CC(c3nc4ccccc4n3C)CC2=O)c1 (stereo not drawn)	58*	7	4	21	16	11	46*	-1
CCOCc1cnc(C)nc1NCC(=O)c1c(C)[nH]c2cc(C)ccc12	56*	.	10	27	9	-8	64*	1
CCSC1=N/C(=C\c2ccc3c(c2)OCO3)C(=O)S1	1	-2	0	0	11	-25	.	.
CN1CCN(S(=O)(=O)c2ccc(C3CCCCC3)cc2)CC1	45*	-9	-1	8	-6	-7	50*	1
COc1ccc(/C=N/Nc2cc(C)nc3ccc(OC)cc23)c(OC)c1	2	.	7	0	-23	14	.	.
CC(C)C[C@@H](CN1CCC[C@@H]1CN1C(=O)C(=O)NC[C@@H]1Cc1ccccc1)N1C[C@H](Cc2ccc(O)cc2)N(CC2CCCCC2)C(=O)C1=O	.	5	22	.	-3	-5	.	.
COc1ccc(CCCC(=O)NCCc2ccccc2)c(C)c1	41*	.	4	6	5	-1	12	.
CC(C)Cc1nnc(NC(=O)Nc2ccccc2)s1	70*	5	-1	-4	-12	-15	1	4
O=C(OCc1nc2ccsc2c(=O)[nH]1)c1ccccc1	56*	7	6	-11	1	3	-2	-2
CC1CC(OCC(O)CN2CCOCC2)CC(C)(C)C1 (stereo not drawn)	4	.	-1	0	1	-6	.	.
COc1ccc(-c2ccc(CN3C(C(C)C)C(=O)N(Cc4cn(Cc5ccco5)nn4)CCS3(=O)=O)cc2)cn1 (stereo not drawn)	.	-2	0	.	2	10	.	.
Cc1ccccc1NC(=O)N(C(C)C)C(C)C	83*	.	-2	-4	2	-1	-2	-2
COc1ccc(NC(=O)/C=C/c2cccc(Br)c2)cn1	41*	.	1	-7	2	20	15*	1
Cc1ccc(Cn2nnc3c(=O)[nH]c(C4CCCN(S(=O)(=O)c5ccc(F)cc5)C4)nc32)cc1 (stereo not drawn)	-1	.	19	-2	3	10	.	.
